Among the data in ChEMBL document CHEMBL1961873, “Compounds: GSK PKIS; Assays: Nanosyn kinase panel” (2012) are inhibition values, retold here.

Test [1] deals with T1, Serine/threonine-protein kinase TBK1 (Homo sapiens) (UniProt Q9UHD2).
T1 sequence (whole entry): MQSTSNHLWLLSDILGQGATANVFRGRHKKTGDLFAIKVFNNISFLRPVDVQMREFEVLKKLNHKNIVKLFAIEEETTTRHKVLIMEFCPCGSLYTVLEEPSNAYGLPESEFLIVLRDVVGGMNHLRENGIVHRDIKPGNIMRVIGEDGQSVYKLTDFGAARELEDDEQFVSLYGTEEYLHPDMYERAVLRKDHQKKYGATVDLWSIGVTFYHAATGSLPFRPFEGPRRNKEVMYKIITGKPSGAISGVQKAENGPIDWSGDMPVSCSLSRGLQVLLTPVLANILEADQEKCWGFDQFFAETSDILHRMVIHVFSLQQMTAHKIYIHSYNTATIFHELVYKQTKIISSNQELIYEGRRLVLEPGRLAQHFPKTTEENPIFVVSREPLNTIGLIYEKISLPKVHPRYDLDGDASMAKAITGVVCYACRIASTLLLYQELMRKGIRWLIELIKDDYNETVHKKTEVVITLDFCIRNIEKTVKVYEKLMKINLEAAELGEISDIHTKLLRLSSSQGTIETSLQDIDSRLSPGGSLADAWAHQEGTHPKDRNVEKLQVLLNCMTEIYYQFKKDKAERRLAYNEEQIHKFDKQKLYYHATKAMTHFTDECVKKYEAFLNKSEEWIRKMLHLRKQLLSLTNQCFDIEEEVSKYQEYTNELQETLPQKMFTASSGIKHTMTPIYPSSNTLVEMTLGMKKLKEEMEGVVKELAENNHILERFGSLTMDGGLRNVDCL
Particulars: at 1 µM.

Test [2] concerns the target T2, Testis-specific serine/threonine-protein kinase 1 (Homo sapiens) (UniProt Q9BXA7).
T2 sequence (whole entry): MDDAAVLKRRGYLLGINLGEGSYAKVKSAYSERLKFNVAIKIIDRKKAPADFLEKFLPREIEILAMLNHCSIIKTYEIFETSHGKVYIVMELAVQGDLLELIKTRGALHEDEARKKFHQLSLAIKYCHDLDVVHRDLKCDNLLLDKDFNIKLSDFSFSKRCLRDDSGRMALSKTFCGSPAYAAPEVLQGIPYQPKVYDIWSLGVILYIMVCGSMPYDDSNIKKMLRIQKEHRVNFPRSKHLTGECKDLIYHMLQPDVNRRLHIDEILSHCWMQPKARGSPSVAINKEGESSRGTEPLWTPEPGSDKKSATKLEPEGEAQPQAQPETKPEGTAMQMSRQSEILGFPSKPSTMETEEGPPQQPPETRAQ
The conditions noted are these: at 0.1 µM.

Test [3] addresses T2, Testis-specific serine/threonine-protein kinase 1 (Homo sapiens). The conditions noted are these: at 1 µM.
Test [4] deals with T3, Testis-specific serine/threonine-protein kinase 2 (Homo sapiens) (UniProt Q96PF2).
T3 sequence (whole entry): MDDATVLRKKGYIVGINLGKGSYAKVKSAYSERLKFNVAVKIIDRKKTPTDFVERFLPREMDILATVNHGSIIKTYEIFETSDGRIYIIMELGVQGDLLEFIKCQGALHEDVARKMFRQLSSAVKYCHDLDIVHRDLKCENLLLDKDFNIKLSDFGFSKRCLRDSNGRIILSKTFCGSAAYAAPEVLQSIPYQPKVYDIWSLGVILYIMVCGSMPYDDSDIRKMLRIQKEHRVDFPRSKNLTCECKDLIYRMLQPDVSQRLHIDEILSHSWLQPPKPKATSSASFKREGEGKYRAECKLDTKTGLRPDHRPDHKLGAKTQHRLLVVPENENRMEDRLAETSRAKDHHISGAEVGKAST
The conditions noted are these: at 0.1 µM.

Test [5] has as its target T3, Testis-specific serine/threonine-protein kinase 2 (Homo sapiens). Particulars: at 1 µM.
The target in test [6] is Casein kinase I isoform alpha (Homo sapiens) (UniProt P48729). Particulars: at 0.1 µM.
Sequence of Casein kinase I isoform alpha (Homo sapiens) (P48729 2-337 limits assumed): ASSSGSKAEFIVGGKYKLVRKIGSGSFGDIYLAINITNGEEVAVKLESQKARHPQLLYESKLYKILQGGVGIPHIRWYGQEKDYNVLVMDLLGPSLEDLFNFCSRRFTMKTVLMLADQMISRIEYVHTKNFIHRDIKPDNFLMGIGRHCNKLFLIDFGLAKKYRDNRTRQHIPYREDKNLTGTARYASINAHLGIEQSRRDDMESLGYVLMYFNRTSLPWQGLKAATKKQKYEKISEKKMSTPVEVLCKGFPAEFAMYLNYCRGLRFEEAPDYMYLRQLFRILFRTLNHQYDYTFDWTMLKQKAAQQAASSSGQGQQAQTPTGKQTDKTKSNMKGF
For test [7] the target is unchanged. Particulars: at 1 µM.
In test [8] the target is Casein kinase I isoform gamma-1 (Homo sapiens) (UniProt Q9HCP0). The conditions noted are these: at 0.1 µM.
Sequence of Casein kinase I isoform gamma-1 (Homo sapiens) (Q9HCP0 whole entry, looked up, canonical isoform): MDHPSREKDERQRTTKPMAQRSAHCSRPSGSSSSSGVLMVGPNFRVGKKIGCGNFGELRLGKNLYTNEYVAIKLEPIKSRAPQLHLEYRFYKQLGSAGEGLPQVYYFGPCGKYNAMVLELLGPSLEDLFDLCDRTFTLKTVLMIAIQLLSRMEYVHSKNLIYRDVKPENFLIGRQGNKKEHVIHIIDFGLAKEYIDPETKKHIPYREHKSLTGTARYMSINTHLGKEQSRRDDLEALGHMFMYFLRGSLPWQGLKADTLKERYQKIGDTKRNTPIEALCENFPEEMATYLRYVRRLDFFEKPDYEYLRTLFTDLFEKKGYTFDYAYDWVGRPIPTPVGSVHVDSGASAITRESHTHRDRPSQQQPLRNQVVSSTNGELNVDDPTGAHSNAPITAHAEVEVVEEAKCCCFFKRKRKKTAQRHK
Test [9] shares this target. Particulars: at 1 µM.
Test [10] deals with Casein kinase I isoform gamma-2 (Homo sapiens) (UniProt P78368). The conditions noted are these: at 0.1 µM.
Sequence of Casein kinase I isoform gamma-2 (Homo sapiens) (P78368 whole entry, looked up, canonical isoform): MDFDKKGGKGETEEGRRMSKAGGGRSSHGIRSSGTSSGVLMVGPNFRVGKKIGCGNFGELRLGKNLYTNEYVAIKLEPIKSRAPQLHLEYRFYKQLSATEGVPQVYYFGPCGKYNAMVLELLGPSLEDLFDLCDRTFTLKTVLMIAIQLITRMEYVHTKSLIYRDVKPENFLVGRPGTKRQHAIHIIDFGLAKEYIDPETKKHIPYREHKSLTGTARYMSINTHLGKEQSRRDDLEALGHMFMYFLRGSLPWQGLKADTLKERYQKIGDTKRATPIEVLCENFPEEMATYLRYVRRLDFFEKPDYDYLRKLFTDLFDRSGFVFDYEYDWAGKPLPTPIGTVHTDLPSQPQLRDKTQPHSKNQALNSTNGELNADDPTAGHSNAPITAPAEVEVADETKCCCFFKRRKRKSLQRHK
Test [11] shares this target. Particulars: at 1 µM.
The target of test [12] is Casein kinase I isoform gamma-3 (Homo sapiens) (UniProt Q9Y6M4). Particulars: at 0.1 µM.
Sequence of Casein kinase I isoform gamma-3 (Homo sapiens) (Q9Y6M4 whole entry, looked up, canonical isoform): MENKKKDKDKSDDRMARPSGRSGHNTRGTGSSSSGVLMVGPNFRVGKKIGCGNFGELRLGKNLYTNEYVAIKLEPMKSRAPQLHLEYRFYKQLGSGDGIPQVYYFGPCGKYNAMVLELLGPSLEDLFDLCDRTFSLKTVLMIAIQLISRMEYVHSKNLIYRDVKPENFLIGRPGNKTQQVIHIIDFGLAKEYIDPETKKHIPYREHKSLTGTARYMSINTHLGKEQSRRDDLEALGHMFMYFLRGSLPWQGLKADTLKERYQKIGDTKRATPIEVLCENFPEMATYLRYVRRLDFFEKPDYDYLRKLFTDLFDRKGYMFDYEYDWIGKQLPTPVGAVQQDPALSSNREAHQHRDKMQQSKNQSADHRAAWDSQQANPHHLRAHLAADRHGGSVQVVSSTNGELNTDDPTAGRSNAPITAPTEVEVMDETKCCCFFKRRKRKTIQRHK
The target is the same in test [13]. Particulars: at 1 µM.
For test [14], the target named is Cyclin-dependent kinase 1 (Homo sapiens) (UniProt P06493). The conditions noted are these: at 1 µM.
Sequence of Cyclin-dependent kinase 1 (Homo sapiens) (P06493 whole entry, looked up): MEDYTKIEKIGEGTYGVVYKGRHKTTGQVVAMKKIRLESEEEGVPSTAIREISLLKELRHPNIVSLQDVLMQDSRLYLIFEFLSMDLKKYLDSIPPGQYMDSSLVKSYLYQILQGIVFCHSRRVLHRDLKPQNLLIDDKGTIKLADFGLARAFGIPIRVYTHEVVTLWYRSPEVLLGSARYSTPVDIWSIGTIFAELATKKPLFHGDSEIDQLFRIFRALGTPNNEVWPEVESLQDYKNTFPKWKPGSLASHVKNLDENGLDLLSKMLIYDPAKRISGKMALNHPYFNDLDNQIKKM
Test [15] deals with Cyclin-dependent kinase 2 (Homo sapiens) (UniProt P24941). The conditions noted are these: at 0.1 µM.
For test [16] the target is unchanged. Particulars: at 1 µM.
The target is the same in test [17]. The conditions noted are these: at 0.1 µM. This is another data set of the same source.
For test [18] the target is unchanged. The conditions noted are these: at 1 µM. This is another data set of the same source.
Test [19] concerns the target CDK3/Cyclin E (Homo sapiens) (UniProt P24864+Q00526). The conditions noted are these: at 0.1 µM.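 Note: reported percentages are mean inhibition values.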
The target of test [20] is Cyclin-dependent kinase 1 (Homo sapiens) (UniProt P06493). Particulars: at 0.1 µM.

Sequence of CDK3/Cyclin E (Homo sapiens) (P24864 whole entry, looked up): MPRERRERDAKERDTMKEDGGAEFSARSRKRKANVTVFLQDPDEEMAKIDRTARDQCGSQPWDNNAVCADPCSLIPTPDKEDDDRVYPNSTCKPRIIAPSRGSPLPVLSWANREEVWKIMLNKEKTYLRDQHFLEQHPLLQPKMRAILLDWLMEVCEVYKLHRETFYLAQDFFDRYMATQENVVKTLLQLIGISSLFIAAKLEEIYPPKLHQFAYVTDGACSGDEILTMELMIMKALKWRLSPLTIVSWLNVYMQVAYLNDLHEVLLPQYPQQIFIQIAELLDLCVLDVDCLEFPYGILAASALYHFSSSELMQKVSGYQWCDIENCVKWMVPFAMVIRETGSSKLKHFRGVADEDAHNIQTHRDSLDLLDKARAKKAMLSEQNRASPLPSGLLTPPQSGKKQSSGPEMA
Sequence of CDK3/Cyclin E (Homo sapiens) (Q00526 whole entry, looked up): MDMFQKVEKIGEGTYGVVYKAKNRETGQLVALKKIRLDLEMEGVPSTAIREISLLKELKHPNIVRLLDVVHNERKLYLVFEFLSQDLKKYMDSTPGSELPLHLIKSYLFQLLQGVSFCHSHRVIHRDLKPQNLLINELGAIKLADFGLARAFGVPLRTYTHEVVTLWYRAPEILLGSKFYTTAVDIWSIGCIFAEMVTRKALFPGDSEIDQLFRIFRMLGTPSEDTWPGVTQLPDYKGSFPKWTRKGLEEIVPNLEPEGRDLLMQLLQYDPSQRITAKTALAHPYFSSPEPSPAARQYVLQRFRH

By inhibition is commonly meant the drop in the measured response relative to a control, in per cent. Consider `COc1ccccc1Nc1ncc(-c2ccccc2)o1`, for which the inhibition in test [1] stood at 2.91%; in test [2] it was 4.78%; in [3], 4.46%; in test [4] it was 2.44%; in [5], 2.11%; in [6], 2.14%. The inhibition in test [7] came out at 2.52%; in test [8], 4.56%; in [9] it was 5.25%; in test [10] it was 4.37%; in test [11], 3.85%; in [12] it was 3.77%. Besides, the inhibition in [13] came out at 5.78%; in test [14] it was 0.64%; in [15] it was 2.24%; in test [16], 3.34%; in test [17] it was 1.7%; in [18], 4.15%. Besides, the inhibition in test [19] was -1.03%.

Turning to `COc1cc(C)c(NC(=O)CN(C)C)cc1Nc1nc(Nc2cccc(F)c2C(N)=O)c2cc[nH]c2n1`, the inhibition was 25.5% in [1]; 61.6% in test [2]; 89.3% in test [3]; 31.8% in [4]; 73.2% in test [5]; -0.74% in test [6]. The inhibition in test [7] worked out at 21.5%; in [8], 2.04%; in [9] it was 12.9%; in test [10], 1.61%; in test [11] it was 20%; in test [12], 1.69%. Moreover, the inhibition is 20.6% in [13]; -0.88% in test [20]; -1.98% in test [14]; 0.1% in [15]; -9.04% in test [16]; -0.26% in test [17]. Further, the inhibition in test [18] is 0.04%; in test [19] it was -0.76%.

Regarding `Nc1ncnc2occ(-c3ccc(NC(=O)Nc4cc(C(F)(F)F)cc(C(F)(F)F)c4)cc3)c12`, the inhibition in [1] was 3.1%; in test [2], -0.4%; in test [3], -1.46%; in [4], 1.06%; in test [5], -2.08%; in test [6], -0.62%. In addition, the inhibition in test [7] turned out to be 1.87%; in [8] it was 1.49%; in [9] it was 2.74%; in [10], 0.5%; in test [11] it was 1.8%; in test [12], 1.91%. The inhibition in test [13] is 1.31%; in test [20], -0.06%; in [14] it was 4.1%; in test [15] it was 0.86%; in test [16], 2.88%; in [17] it was 1.68%. The inhibition is 3.96% in [18] and -1.28% in test [19].

`Cn1cc(C=C2C(=O)Nc3cccnc32)c2ccccc21`: the inhibition in [1] is 10.2%; in [2], 1.87%; in test [3], 1.12%; in test [4] it was -0.65%; in test [5], -0.52%; in test [6], 3.21%. The inhibition in [7] came out at 14.3%; in [8] it was 2.59%; in test [9], 4.56%; in [10], 1.76%; in test [11], 3.63%; in [12] it was 1.67%. Moreover, the inhibition in test [13] came out at 5.3%; in test [20], 4.27%; in test [14] it was 7.4%; in [15], 2.66%; in [16], 3.89%; in [17], 7.44%. For the same molecule, the inhibition in [18] worked out at 8.9%; in test [19], 10.7%.

In the case of `CN1CCC(C(=O)Nc2n[nH]c3nnc(-c4ccccc4)cc23)CC1`, the inhibition in test [1] worked out at 3.05%; in test [2], 5.87%; in test [3], 6.95%; in test [4], 3.85%; in test [5], 6.08%; in [6], 2.13%. The inhibition is 4% in [7]; 5.08% in [8]; 5.43% in [9]; 3.51% in test [10]; 6.16% in test [11]; 2.15% in test [12]. Moreover, the inhibition in test [13] stood at 4.71%; in [20], 1.44%; in [14] it was 9.39%; in [15], 1.83%; in test [16], 5.99%; in test [17] it was 5.55%. Also, the values for the inhibition in test [18] and in [19] were 7.79% and 5.12%, respectively.

As to `COc1cc2ncn(-c3cc(OCc4ccccc4C(F)(F)F)c(C(N)=O)s3)c2cc1OC`, the inhibition is 13.6% in [1]; 2.93% in test [2]; 6.32% in [3]; 2.18% in [4]; 2.55% in test [5]; 1.38% in [6]. In addition, the inhibition in test [7] was 3.61%; in test [8], 0.9%; in [9], 2.06%; in [11], 1.15%; in test [12], -0.01%; in test [13], 1.63%. Further, the inhibition in test [20] was -4.16%; in [14], -1.4%; in test [15] it was -2.45%; in test [16] it was 1.5%; in test [17], 0.41%; in test [18], 4.83%. For the same molecule, the inhibition in [19] is -1.21%.

`COC(=O)Nc1nc2cc(Oc3cccc(NC(=O)Nc4cc(C(F)(F)F)ccc4F)c3)ccc2[nH]1`: the inhibition is 4.23% in [1]; -0.26% in [2]; -0.63% in [3]; -0.42% in test [4]; -1.58% in [5]; -1.03% in [6]. The inhibition in [7] is -0.8%; in test [8], 0.24%; in [9] it was 0.48%; in [10] it was -0.21%; in [11], -0.35%; in test [12], -2.32%. Also, the inhibition was -1.3% in [13]; 2.66% in test [20]; 0.7% in [14]; 0.37% in test [15]; -0.89% in test [16]; 0.62% in test [17]. Further, the values for the inhibition in test [18] and in [19] were 1.21% and -0.22%, respectively.
